A selection: hits, their analogues and other compounds. The true share with any hit is near 28%.
CYP2C19 inhib: blockers of cytochrome P450 2C19 activity – biochemical, luminescence, ADME assay, primary screen; CYP2C19 Supersomes, luciferin-H EGE luminescence, 30 min; 21% of 96,000 active; inhibition, % at 5 µM; P33261;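 active means CYP2C19 inhibition above a set limit at 5 µM in the primary screen, cut at about 50% in these data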;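 further: plate controls were negative control wells for no effect and 2.5 mM tranylcypromine positive control for full effect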
PTK2B oligo ant: antagonists of Pyk2 self-association, primary screen, Q293 cells, FERM NanoBiT luminescence, HTS; Protein-tyrosine kinase 2-beta (Homo sapiens), Q14289; hits give low values; z-score (the deposit names both 25 µM and 10 µM); 0.83% of 99,000 active; AID 1347419, 2020;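 active means Z-score of -3 or lower, scaled per plate to the spread of control and sample wells; inactive means z-score above -3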;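 further: negative z-score means lost luminescence so less FERM oligomerization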
Target sequence (Q14289 whole entry, looked up): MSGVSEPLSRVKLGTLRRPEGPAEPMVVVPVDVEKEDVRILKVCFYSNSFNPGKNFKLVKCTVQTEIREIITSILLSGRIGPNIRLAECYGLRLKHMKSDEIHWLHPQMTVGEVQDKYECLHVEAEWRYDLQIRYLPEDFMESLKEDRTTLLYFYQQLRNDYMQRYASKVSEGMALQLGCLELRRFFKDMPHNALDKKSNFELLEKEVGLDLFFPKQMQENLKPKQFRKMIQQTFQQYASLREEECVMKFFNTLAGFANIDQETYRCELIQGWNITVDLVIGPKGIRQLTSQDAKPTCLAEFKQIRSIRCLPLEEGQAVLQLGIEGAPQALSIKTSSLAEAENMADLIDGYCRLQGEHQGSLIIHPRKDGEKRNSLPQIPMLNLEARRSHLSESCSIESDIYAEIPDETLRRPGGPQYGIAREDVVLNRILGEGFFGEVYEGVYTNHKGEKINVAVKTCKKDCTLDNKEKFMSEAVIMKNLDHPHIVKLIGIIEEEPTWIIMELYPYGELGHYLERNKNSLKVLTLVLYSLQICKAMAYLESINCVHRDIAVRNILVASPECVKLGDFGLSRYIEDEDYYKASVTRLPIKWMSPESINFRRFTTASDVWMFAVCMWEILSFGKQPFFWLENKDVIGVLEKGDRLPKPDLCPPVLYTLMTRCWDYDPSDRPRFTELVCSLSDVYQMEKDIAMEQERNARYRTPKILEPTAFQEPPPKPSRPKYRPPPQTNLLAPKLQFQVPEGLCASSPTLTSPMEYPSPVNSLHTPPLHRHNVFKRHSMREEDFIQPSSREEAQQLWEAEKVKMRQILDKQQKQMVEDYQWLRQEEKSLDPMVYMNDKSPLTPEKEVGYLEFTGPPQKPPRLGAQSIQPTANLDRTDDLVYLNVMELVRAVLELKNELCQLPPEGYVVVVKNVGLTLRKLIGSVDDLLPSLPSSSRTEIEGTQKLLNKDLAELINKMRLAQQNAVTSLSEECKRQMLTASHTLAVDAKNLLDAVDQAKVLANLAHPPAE
CYP2C19 act: human CYP2C19 activators, primary screen, biochemical, luminescence | recombinant CYP2C19, luciferin-H EGE luminescence; hits give high values; 0 = fully inhibited enzyme, 1 = untreated enzyme | activation factor at 5 µM | 96,000 tested, under 10 active | AID 1025, 2008;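 active means activation factor of at least 2 at 5 µM in the primary screen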;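 further: 0 = wells with 2.5 mM tranylcypromine and 1 = vehicle-only wells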
CYP2C9 activ: human CYP2C9 activators, primary screen, biochemical, luminescence. recombinant CYP2C9, luciferin-H conversion; hits give high values; factor 1 = untreated enzyme, 0 = blocked. AID 1024, 2008. Cytochrome P450 2C9 (Homo sapiens), P11712. activation factor at 5 µM. 1.4% of 96,000 active;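 active means activation factor of 2 or more for CYP2C9 at a 5 µM dose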;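 further: 0 = sulfaphenazole-blocked wells and 1 = vehicle-only wells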
CYP2C9 inh: blockers of cytochrome P450 2C9 activity – biochemical, luminescence, ADME assay, primary screen; P11712; CYP2C9 Supersomes, luciferin-H conversion; inhibition, % at 5 µM; 20% of 96,000 active;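 active means blocking of liver enzyme CYP2C9 beyond about 50% at 5 µM, limit read from the data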
* = called active by the depositor; · = no result shown.

SMILES	CYP2C19 inhib	PTK2B oligo ant	CYP2C19 act	CYP2C9 activ	CYP2C9 inh
C=C(C)COc1ccc(-c2nc(N)ncc2Oc2ccccc2OCC)c(O)c1	80*	-4.5*	0.2	0.1	92*
CC(=O)N/C(=C\c1ccccc1Cl)C(=O)O	·	-0.5	·	·	·
Cc1nn(Cc2cccc(F)c2)c(C)c1NC(=O)c1ccc(COc2ccccc2Cl)cc1	46	-2.1	0.5	0.3	65*
Cc1ccc(C(=O)C(OC(=O)COc2ccccc2C)c2ccccc2)cc1 (stereo unspecified)	49	-1.1	0.5	0.6	39
CCCN1CCN(CCCNC(=O)Cn2nc(-c3ccc(C)cc3)ccc2=O)CC1	-11	0.1	1.1	0.9	15
COc1ccc(CC(=O)NCc2ccccn2)cc1OC	10	-0.54	0.9	1.1	-6
CC(=O)c1cccc(NS(=O)(=O)c2ccc(N/C=C\C(=O)c3ccc(F)cc3)cc2)c1	14	0.25	0.9	0.7	29
COc1ccc(OCC(=O)N2CCN(C(=O)COc3ccc(Br)cc3)CC2)cc1	64*	0.69	0.4	0.5	46
COc1ccc2oc(-c3ccccc3)c(C(=O)N3CCOCC3)c2c1	15	0.16	0.8	0.9	10
CCc1nnc(NC(=O)CSc2ccc(-c3nc4ccccc4[nH]3)cn2)s1	23	-0.82	0.8	0.5	51*
Cc1c(NC(=O)Cn2nc(C(=O)O)c3ccccc3c2=O)c(=O)n(-c2ccccc2)n1C	-13	-4*	1.1	1	0
COc1ccc(OC)c(NC(=O)CSc2nnc(C)n2Cc2ccccc2)c1	87*	0.27	0.1	0.7	29
Cc1ccccc1NC(=S)NC(NC(=O)COc1ccccc1)C(Cl)(Cl)Cl (stereo unspecified)	61*	-1.3	0.4	0.3	72*
CCSC1=C(C#N)C(c2ccc(OC)c(OC)c2)CC(=O)N1 (stereo unspecified)	63*	1	0.4	0.7	27
O=C(CCc1ccc(S(=O)(=O)N2CCOCC2)cc1)NCCCN1CCCC1=O	11	0.42	0.9	0.9	8
Cc1cccc(-n2ncc3c(N4CCC(C)CC4)ncnc32)c1	71*	·	0.3	0	96*
O=C(NCc1ccc(Cl)cc1)c1ccccc1Oc1ccccc1	32	-1.5	0.7	0.5	54*
CCOC(=O)c1c(C)[nH]c(C)c1C(=O)COC(=O)c1ccc(Cl)c(S(N)(=O)=O)c1	92*	-0.22	0.1	0.8	16
Cc1cc(Cl)c(S(=O)(=O)N2CCSCC2)cc1OCC(=O)NC1CCCCC1	66*	-3.7*	0.3	0.4	57*
Fc1ccccc1CSc1nnnn1-c1ccc2c(c1)OCO2	92*	-2.5	0.1	0.6	42
CCc1ccc(NC(=O)CSc2nnc(-c3cccs3)n2CC)cc1	28	-2	0.7	0.5	52*
O=C(CSc1nnc(-c2ccccc2)n1Cc1ccco1)Nc1ccc2c(c1)OCCO2	56*	-0.4	0.4	0.5	55*
Cc1nc2c(C(=O)NCc3ccccc3)c[nH]n2c(=O)c1Cl	-10	0.28	1.1	0.5	53*
COC(=O)C(NC(=O)c1ccccc1Cl)(Nc1ncc(S(=O)(=O)c2ccc([N+](=O)[O-])cc2)s1)C(F)(F)F (stereo unspecified)	3	0.04	1	0.1	87*
COc1cccc(NC(=O)CSc2nc(N)cc(N)n2)c1	-3	-0.18	1	1.1	-8
SMILES	CYP2C19 inhib	PTK2B oligo ant	CYP2C19 act	CYP2C9 activ	CYP2C9 inh
Cc1ccc(N2CCCCn3c2nc2c3c(=O)n(CC(=O)O)c(=O)n2C)cc1	-22	0.09	1.2	1.1	-13
CCOc1ccccc1Nc1nc(N)nc(CN(C)C2CCCCC2)n1	28	-0.38	0.7	1	5
CC(C)(C)c1cc(C(=O)N/N=C/c2ccc(F)cc2)n(-c2ccccc2)n1	44	-0.27	0.6	0.4	65*
CC(=O)C(C)Oc1ccc2c3c(c(=O)oc2c1C)CCCC3 (stereo unspecified)	58*	-0.28	0.4	0.5	46
CCCC(=O)Nn1cnc2c(c1=O)C1(CCCC1)Cc1ccccc1-2	35	-0.75	0.7	0.5	49
O=C(NCCSCc1ccco1)Nc1ccc(Cl)cc1	38	1.8	0.6	0.6	36
CSc1ccc(Cl)c(C(=O)NCc2ccco2)c1	35	-0.65	0.7	1.1	-12
O=C(NCCCCNC(=O)c1ccc(Br)s1)c1ccc(Br)s1	12	0.33	0.9	0.5	46
COc1ccc(NC(=O)Cn2c(=O)n(CC(=O)NCc3ccco3)c(=O)c3ccccc32)cc1	0	-1	1	0.9	9

High-throughput results deposited in PubChem BioAssay by Sanford-Burnham Center for Chemical Genomics.
